Inconclusive results are not listed. The source made the active and inactive calls. Calls come from the whole dose curve; as a rule, active = well fitted cell-killing curve with a large enough effect; inconclusive = small, poorly fitted or top-dose-only effect; inactive = flat fitted curve, though single readings scatter.
test: Cell Viability - LYMP2-009 (AID 968); settings: LYMP2-009 lymphoblastoid cell viability; series mostly up to 92.2 µM; activity change, negative = viability loss: at the top concentration;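 note: cells exposed to compound for 24 h at 37 °C; 0% = DMSO alone and the full-kill end = tetraoctylammonium bromide at 92 µM; nearly all actives have a fitted effect of over 55% in size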
From the text: NIH Chemical Genomics Center [NCGC]
NIH Molecular Libraries Screening Centers Network [MLSCN]
National Institutes of Environmental Health Sciences [NIEHS]
National Toxicology Program [NTP]
We have developed a 1536-well cell-based assay for quantitative high throughput screening (qHTS) against a number of cell lines to determine in vitro cytotoxicity of small molecules. This particular assay uses a human lymphoblastoid cell line (LYMP2-009) purchased from Coriell Institute for Medical Research.
NCGC Assay Protocol Summary:
The CellTiter-Glo luminescent cell viability assay (Promega) is a homogeneous method to measure the number of viable cells in culture. The end point readout of this assay is based on quantitation of intracellular ATP, an indicator of metabolic activity, using the luciferase reaction. Luciferase catalyzes the oxidation of beetle Luciferin to oxyluciferin and light in the presence of ATP. The luminescent signal is proportional to amount of ATP present.
Using the CellTiter-Glo luminescent cell viability assay, the amount of cellular ATP was measured in the lymphoblastoid cell line with complete culture medium following compound treatment for 24 hours. The assay was performed in opaque white Kalypsys 1536-well plates. In the screen, tetraoctylammonium bromide was used as positive control. Library compounds were measured for their ability to cause acute toxicity in the cell line, as reflected by a decrease in intracellular ATP levels, in a concentration-dependent manner. […] AC50 values were determined from concentration-response data modeled with the standard Hill equation.
qHTS protocol for CellTiter Glo lymphoblastoid cellular assay
[Step] [Parameter] [Value] [Description]
1. Reagent; 5 uL; 2500 lymphoblastoid cells/well
2. Time; 5 hr; 37 C incubation
4. Controls; 23 nL; Tetraoctylammonium bromide 6.4pM to 92 uM
5. Time; 24 hr; 37 C incubation
6. Reagent; 5 uL; CellTiter Glo reagent
7. Time; 30 min; Room Temperature
8. Detection; Luminescence; Viewlux plate reader
Keywords: cell viability, cytotoxicity, lymphoblastoid cell line, luminescence, NTPHTS, NTPHTS_NCGC, NIEHS, DSSTox, MLSMR, MLSCN, NIH Roadmap, qHTS, NCGC

| Compound | activity change, negative = viability loss |
| --- | --- |
| CC(=O)NS(=O)(=O)c1ccc(N)cc1 | -9.52% (inactive) |
| CCCC(O)C(CC)CO (configuration not stated) | -1.3% (inactive) |
| CC(=O)Nc1ccc(C(=O)O)cc1 | -3.59% (inactive) |
| CCCCCCCC(=O)OCC(COC(=O)CCCCCCC)OC(=O)CCCCCCC | 0.767% (inactive) |
| Cc1c(N(C)C)c(=O)n(-c2ccccc2)n1C | -2.89% (inactive) |
| CC(=O)Nc1ccccc1 | -6.03% (inactive) |
| Nc1ccc(S(=O)(=O)c2ccc(N)cc2)cc1 | -4.17% (inactive) |
| O=C(c1ccccc1)C(O)c1ccccc1 (configuration not stated) | -12% (inactive) |
| FC(F)(F)C(Cl)Br (configuration not stated) | -0.894% (inactive) |
| CC1CC(OC(=O)c2ccccc2O)CC(C)(C)C1 (configuration not stated) | 0.965% (inactive) |
| C=CCNC(N)=S | -0.462% (inactive) |
| COc1ccc(O)cc1 | -10.9% (inactive) |
| CCCCOC(=O)c1ccc(N)cc1 | -3.74% (inactive) |
| CC(=O)OCC(COC(C)=O)OC(C)=O | -2.11% (inactive) |
| O=C1C(c2[nH]c3ccccc3c2O)=Nc2ccccc21 | -7.74% (inactive) |
| CC(=O)Nc1cccc(O)c1 | -5.42% (inactive) |
| Cc1cc(C)nc(NS(=O)(=O)c2ccc(N)cc2)n1 | -3.4% (inactive) |
| O=C1c2cccc(O)c2C(=O)c2c(O)cccc21 | -23.9% (inactive) |
| Cc1cc(=O)[nH]c(=S)[nH]1 | -2.05% (inactive) |
| CCCCCC(N)=O | -16.7% (inactive) |
| O=C(O)CCCCC1CCSS1 (configuration not stated) | -1.59% (inactive) |
| CCN(CC)C(=O)c1cccc(C)c1 | -1.84% (inactive) |

Source: PubChem BioAssay (NCATS)
